This passage reports Percent Effect results from ChEMBL document CHEMBL3988442, “University of Dundee, Small-Polar-MMV Screening Library” (2021).

What all share (set-up): scale not given: direction of the effect not stated beside the values
Assay [1] deals with Protein translocase subunit SecA (Escherichia coli (strain K12)) (UniProt P10408). The experiment in a line: Assay to Identify E. coli SecA ATPase Inhibitors. Conditions: 30 µM. It is filed as functional.
The target in assay [2] is T1, Ubiquitin-activating enzyme e1, putative (Leishmania donovani (strain BPK282A1)) (UniProt E9BSI1).
T1 sequence (whole entry): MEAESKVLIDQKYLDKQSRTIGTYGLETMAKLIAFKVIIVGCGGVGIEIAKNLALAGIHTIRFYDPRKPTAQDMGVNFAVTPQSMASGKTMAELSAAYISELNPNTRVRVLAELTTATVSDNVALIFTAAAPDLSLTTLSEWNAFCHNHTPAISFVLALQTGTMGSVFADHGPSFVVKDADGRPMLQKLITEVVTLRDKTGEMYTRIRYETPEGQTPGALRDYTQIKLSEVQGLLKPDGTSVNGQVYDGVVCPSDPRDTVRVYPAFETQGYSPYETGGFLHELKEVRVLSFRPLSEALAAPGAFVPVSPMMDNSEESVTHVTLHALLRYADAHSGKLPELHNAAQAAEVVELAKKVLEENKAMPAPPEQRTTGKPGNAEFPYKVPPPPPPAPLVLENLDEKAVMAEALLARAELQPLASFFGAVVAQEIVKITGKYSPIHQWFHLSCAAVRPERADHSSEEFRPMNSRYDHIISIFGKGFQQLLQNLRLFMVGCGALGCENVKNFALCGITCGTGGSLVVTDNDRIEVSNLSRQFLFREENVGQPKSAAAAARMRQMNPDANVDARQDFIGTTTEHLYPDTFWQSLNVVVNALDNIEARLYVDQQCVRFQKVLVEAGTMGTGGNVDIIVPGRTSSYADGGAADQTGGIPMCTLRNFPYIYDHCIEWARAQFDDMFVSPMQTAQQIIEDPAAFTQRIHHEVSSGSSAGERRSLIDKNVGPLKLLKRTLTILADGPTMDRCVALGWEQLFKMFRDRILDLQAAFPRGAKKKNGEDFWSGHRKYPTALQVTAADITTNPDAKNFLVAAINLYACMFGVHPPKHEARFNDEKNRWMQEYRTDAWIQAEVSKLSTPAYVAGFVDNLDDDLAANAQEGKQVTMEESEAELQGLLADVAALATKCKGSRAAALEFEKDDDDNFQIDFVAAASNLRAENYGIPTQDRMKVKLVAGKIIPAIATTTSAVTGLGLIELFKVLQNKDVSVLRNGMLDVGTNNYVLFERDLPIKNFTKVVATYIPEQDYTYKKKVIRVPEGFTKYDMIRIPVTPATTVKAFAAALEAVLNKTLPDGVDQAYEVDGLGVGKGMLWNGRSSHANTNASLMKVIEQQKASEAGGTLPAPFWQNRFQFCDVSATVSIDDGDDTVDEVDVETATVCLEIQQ
The experiment in a line: Leishmania donovani Ubiquitin Activating Enzyme (LdE1). The assay is classed as functional. Conditions: 30 µM.

Assay [3] addresses AMP-activated protein kinase, AMPK (Homo sapiens) (UniProt P54646+O43741+P54619+Q9UGJ0+Q9Y478+Q13131+Q9UGI9). The assay can be described thus: AMP-dependent Kinase enzyme assay. An in vitro enzyme assay that detects ADP turnover that is directly proportional to AMPK activity. This uses naive AMPK that is activated during the assay with MK-8722. Conditions: 30 µM. The assay is classed as functional.

For assay [4], the target named is Sialic acid-binding Ig-like lectin 9 (Homo sapiens) (UniProt Q9Y336). The assay can be described thus: Hs-Siglec9 ALPHAscreen SOP 20170721. Conditions: 10 µM.
The next assay relates to Trypanosoma cruzi. The assay can be described thus: Trypanosoma cruzi phosphomannomutase and mannose-1-phosphate guanylyltransferase assay. It is filed as functional. To be noted: 10 µM.
Assay [5] deals with T2, Arginase-2, mitochondrial (Homo sapiens) (UniProt P78540).
T2 sequence (whole entry): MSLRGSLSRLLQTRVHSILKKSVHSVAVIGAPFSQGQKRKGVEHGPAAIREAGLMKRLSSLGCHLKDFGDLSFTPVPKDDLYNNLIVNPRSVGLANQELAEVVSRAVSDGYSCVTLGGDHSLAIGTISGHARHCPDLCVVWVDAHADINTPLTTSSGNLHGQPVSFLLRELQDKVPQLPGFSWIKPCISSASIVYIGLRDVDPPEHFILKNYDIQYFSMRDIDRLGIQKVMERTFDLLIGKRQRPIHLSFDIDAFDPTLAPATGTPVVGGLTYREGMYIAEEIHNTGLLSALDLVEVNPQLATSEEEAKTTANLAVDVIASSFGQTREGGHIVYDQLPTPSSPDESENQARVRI
The experiment in a line: in vitro enzyme assay to detect the production of urea directly proportional to the activity of Arginase II. Further: in the data most compounds retested in dose-response had high values. It is filed as functional. Conditions: 33.3 µM.

Assay [6] addresses T3, Proteasome subunit beta (Trypanosoma cruzi) (UniProt O96673).
T3 sequence (whole entry): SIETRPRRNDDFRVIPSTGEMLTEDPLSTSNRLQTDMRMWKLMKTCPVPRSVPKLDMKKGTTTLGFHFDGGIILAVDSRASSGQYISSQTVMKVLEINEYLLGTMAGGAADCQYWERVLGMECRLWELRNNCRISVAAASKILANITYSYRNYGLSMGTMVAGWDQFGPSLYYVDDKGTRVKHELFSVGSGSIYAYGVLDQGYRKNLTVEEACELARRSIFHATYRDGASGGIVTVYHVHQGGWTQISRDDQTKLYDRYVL
The assay can be described thus: Trypanosoma cruzi proteasome chymotrypsin-like activity (TcProtChymo) assay. Further: in the data most compounds retested in dose-response had high values. The assay is classed as functional. To be noted: 9.37 µM.

The species named for the next assay is Homo sapiens. The assay can be described thus: To identify inhibition of the IFN signalling (Jak-Stat) pathway via expression of an eGFP reporter gene under the control of an IFN-stimulated response element (ISRE) containing MxA promoter. It is filed as functional. Conditions: 30 µM. On the technique in general: Reporter assays use an easily measured gene product as a stand-in for the process of interest.

For assay [7], the target named is T4, Tyrosyl-tRNA synthetase, putative (Trypanosoma cruzi (strain CL Brener)) (UniProt Q4DSP6).
T4 sequence (whole entry): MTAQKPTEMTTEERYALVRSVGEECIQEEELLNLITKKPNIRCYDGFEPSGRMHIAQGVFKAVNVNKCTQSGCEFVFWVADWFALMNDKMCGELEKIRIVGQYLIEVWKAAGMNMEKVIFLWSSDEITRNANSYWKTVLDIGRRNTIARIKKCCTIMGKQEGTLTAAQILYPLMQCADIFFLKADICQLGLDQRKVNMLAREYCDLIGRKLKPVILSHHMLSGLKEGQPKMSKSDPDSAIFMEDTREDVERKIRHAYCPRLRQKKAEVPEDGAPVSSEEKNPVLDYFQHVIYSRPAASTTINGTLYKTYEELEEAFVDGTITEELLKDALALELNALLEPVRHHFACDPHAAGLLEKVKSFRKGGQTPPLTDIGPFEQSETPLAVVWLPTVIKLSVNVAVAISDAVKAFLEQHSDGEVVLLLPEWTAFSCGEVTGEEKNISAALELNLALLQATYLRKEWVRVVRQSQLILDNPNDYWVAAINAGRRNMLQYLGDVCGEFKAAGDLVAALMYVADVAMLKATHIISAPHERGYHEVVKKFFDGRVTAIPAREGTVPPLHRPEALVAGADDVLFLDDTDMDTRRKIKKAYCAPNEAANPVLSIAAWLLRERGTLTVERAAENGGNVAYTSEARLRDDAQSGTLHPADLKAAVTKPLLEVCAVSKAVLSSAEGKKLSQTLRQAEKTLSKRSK
The assay can be described thus: Trypanosoma cruzi tyrosyl tRNA synthetase (TcYRS) _High Tyrosine SOP. Further: in the data most compounds retested in dose-response had high values. The assay is classed as functional. To be noted: 30 µM.

Assay [8] addresses T4, Tyrosyl-tRNA synthetase, putative (Trypanosoma cruzi (strain CL Brener)). The assay can be described thus: Trypanosoma cruzi tyrosyl tRNA synthetase (TcYRS) SOP. To be noted: 30 µM. It is filed as functional.
Assay [9] deals with Chromo domain-containing protein 1 (Saccharomyces cerevisiae (strain ATCC 204508 / S288c) (Baker's yeast)) (UniProt P32657). The assay can be described thus: ScCHD-1 Enzyme Inhibition Assay. Further: in the data most compounds retested in dose-response had high values. It is filed as functional. To be noted: 30 µM.

Structures are written as SMILES. For some of these results: Potency and affinity values are given separately.

Chain of Sialic acid-binding Ig-like lectin 9 (Homo sapiens) (Q9Y336 whole entry): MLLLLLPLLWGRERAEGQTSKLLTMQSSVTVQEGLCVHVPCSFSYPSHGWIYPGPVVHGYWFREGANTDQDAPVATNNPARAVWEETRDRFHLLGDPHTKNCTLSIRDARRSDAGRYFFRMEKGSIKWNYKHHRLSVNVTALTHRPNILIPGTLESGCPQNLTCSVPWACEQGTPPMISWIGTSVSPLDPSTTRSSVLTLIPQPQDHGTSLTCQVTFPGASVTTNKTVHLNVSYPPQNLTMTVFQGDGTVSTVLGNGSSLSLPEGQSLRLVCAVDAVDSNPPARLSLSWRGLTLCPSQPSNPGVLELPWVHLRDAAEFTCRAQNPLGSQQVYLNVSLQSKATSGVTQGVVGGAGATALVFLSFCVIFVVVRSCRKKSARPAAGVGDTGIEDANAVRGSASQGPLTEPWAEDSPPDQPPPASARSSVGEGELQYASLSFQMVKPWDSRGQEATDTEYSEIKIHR
Chain of Chromo domain-containing protein 1 (Saccharomyces cerevisiae (strain ATCC 204508 / S288c) (Baker's yeast)) (P32657 whole entry, the tested form may be a part): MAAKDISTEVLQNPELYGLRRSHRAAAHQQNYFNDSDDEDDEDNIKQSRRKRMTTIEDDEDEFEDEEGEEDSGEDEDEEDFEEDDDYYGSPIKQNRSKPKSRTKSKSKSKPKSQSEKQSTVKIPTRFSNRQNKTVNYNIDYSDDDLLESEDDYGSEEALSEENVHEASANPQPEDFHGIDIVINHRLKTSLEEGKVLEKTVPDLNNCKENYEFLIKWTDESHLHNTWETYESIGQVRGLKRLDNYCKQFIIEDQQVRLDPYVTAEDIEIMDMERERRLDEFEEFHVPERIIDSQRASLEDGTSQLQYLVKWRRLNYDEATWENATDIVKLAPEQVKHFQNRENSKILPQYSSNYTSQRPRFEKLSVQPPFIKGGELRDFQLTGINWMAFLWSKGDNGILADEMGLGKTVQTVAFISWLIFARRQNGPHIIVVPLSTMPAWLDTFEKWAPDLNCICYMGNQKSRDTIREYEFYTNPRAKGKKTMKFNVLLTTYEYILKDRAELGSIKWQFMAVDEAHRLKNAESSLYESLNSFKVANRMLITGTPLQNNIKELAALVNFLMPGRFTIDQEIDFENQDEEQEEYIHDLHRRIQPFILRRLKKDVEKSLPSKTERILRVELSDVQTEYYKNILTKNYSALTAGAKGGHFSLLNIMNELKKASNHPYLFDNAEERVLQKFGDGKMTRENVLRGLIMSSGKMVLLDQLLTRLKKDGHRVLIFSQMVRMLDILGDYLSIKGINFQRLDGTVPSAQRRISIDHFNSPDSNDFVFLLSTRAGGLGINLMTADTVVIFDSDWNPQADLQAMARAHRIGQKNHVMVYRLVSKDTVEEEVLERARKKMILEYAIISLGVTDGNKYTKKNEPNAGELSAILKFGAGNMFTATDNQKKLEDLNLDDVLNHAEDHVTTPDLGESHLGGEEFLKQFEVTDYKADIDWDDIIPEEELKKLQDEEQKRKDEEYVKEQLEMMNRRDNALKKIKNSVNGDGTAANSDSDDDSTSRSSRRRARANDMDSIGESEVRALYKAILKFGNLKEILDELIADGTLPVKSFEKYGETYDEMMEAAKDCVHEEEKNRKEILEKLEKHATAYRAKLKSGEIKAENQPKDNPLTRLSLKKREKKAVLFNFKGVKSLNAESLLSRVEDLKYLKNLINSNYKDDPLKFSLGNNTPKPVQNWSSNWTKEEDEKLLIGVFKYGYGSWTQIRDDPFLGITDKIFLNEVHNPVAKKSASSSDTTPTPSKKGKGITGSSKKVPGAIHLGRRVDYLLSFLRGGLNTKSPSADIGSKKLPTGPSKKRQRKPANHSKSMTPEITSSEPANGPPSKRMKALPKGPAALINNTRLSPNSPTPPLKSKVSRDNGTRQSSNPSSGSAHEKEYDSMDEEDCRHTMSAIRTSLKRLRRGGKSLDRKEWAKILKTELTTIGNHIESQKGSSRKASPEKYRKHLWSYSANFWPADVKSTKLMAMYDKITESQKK
Chain of Protein translocase subunit SecA (Escherichia coli (strain K12)) (P10408 whole entry): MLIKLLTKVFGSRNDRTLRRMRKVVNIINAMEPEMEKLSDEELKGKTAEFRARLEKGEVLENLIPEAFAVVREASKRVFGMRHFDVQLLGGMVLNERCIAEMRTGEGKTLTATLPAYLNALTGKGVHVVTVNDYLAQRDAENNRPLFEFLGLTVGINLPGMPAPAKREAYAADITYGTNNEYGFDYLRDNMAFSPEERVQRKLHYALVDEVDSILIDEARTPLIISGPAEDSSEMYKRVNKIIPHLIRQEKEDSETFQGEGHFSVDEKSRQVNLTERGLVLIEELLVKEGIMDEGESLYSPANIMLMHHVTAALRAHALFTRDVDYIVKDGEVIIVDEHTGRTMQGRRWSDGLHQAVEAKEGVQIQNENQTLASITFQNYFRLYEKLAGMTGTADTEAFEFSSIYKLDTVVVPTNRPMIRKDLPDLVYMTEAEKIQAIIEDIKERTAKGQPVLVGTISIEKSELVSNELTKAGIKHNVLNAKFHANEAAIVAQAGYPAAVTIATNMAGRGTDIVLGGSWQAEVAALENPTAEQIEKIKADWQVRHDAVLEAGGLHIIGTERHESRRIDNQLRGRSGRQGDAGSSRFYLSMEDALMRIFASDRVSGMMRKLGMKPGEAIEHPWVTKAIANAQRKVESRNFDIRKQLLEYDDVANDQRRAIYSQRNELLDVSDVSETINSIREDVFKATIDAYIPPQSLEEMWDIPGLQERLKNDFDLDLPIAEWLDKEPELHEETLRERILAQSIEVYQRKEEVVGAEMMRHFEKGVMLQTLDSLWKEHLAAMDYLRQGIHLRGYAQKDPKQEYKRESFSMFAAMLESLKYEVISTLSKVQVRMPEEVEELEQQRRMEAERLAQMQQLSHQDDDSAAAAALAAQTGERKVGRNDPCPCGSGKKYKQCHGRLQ

Regarding `CCc1cnc(N2CCC(=O)N(CC3CC3)C(C(C)C)C2)nc1` (stereo unspecified), the Percent Effect was 3.49% in assay [1]; 13.5% in assay [2]; -2.35% in assay [3]; 11.8% in assay [4]; -0.965% with Trypanosoma cruzi; 4.29% in assay [5]. Further, the Percent Effect in [6] is 8.62%; in the assay filed under Homo sapiens it was 29.3%; in [7], 3.7%; in [8], 12.2%; in assay [9], -1.36%.
As for `CC(C)n1c(C2CCCN(CCS(C)(=O)=O)C2)nc2ccccc21` (stereo unspecified), the Percent Effect in assay [1] was -2.02%; in assay [2], 8.11%; in assay [3], 1.95%; in assay [4], -0.0156%; with Trypanosoma cruzi, 0.586%; in assay [5] it was 13.8%. Besides, the Percent Effect was 7.69% in [6]; -5.65% in the assay filed under Homo sapiens; 5.94% in assay [7]; 8.54% in assay [8]; -2.93% in assay [9].
In the case of `O=C1CCC(C(=O)NCc2nncn2-c2ccccc2)CN1` (stereo unspecified), the Percent Effect is -6.76% in assay [1]; 10.8% in [2]; -10.2% in [3]; 20.8% in [4]; 3.68% with Trypanosoma cruzi; -7.21% in assay [5]. For the same compound, the Percent Effect was 1.8% in assay [6]; 7.93% in the assay filed under Homo sapiens; 2.46% in assay [7]; 23.5% in assay [8]; -12.7% in assay [9].
For `CN(C)C(=O)c1cnc2n1CCN(Cc1ccccc1)C2`, the Percent Effect in assay [1] is 1.01%; in assay [2], 13.3%; in [3], 6.19%; in assay [4], -6.07%; in the assay on Trypanosoma cruzi, -7.87%; in [5] it was 8.62%. In addition, the Percent Effect in assay [6] is 15.2%; in the assay filed under Homo sapiens, 0.000462%; in assay [7], 3.19%; in assay [8], 8.97%; in [9] it was -5.59%.
In the case of `CN1CCN(C2CCN(CCOc3ccc(F)cc3)CC2)C1=O`, the Percent Effect in assay [1] was -8.87%; in assay [2], 2.6%; in assay [3], 0.436%; in assay [4] it was -4%; with Trypanosoma cruzi, -3.18%; in [5] it was -0.356%. The Percent Effect in [6] was 4.05%; in the assay listed under Homo sapiens, 37.8%; in assay [7], 0%; in [8], 0%; in [9], -7.75%.
As for `CS(=O)(=O)NC[C@H]1OC[C@@H]2CCN(Cc3ccc(F)cc3)C[C@@H]21`, the Percent Effect in assay [1] is 0.854%; in assay [2], 13.3%; in assay [3], 2.13%; in [4] it was -0.611%; with Trypanosoma cruzi it was -1.74%; in assay [5], -27.8%. Besides, the Percent Effect in assay [6] was 7.35%; in the assay listed under Homo sapiens, 13.4%; in [7], 3.12%; in [8], 15%; in assay [9], -6.75%.
In the case of `Cc1cc(=O)n(CC(=O)NCC2CCCO2)c(-c2cccc(Cl)c2)n1` (stereo unspecified), the Percent Effect in [1] is -4.72%; in assay [2], 18.2%; in assay [3], -2.1%; in assay [4], 12.6%; in the assay with Trypanosoma cruzi, 6.59%; in [5] it was 11%. Further, the Percent Effect is 9.15% in assay [6]; -10.7% in the assay listed under Homo sapiens; 5.38% in [7]; 16.1% in assay [8]; -4.38% in assay [9].
In the case of `c1ccc2oc(CCCN3CCCC3Cn3cncn3)nc2c1` (stereo unspecified), the Percent Effect in assay [1] is -1.49%; in [2], 0%; in [3], 0.485%; in assay [4] it was 12.2%; in the assay on Trypanosoma cruzi, -1.02%; in [5] it was 3.51%. For the same compound, the Percent Effect amounted to 5.92% in assay [6]; 13.6% in the assay listed under Homo sapiens; 7.92% in assay [7]; 6.1% in assay [8]; 7.47% in assay [9].
In the case of `CSCc1cccc(S(=O)(=O)NCCCN2CCOCC2)c1`, the Percent Effect was -6.05% in assay [1]; 5.2% in assay [2]; 1.35% in assay [3]; 8.61% in assay [4]; 3.64% in the assay on Trypanosoma cruzi; -6.9% in assay [5]. Further, the Percent Effect is 3.33% in assay [6]; -22.2% in the assay filed under Homo sapiens; 4.3% in assay [7]; 11.1% in assay [8]; -3.9% in assay [9].
On to `Cc1ncccc1OC1(C(=O)NCCCN2CCOCC2)CCNCC1`, for which the Percent Effect in assay [1] is -0.6%; in assay [2] it was 5.41%; in assay [3], -5.62%; in [4], -0.0436%; with Trypanosoma cruzi it was -5.02%; in assay [5], 1.43%. The Percent Effect in assay [6] was 11.2%; in the assay filed under Homo sapiens it was 11%; in [7] it was 6.88%; in [8] it was 9.76%; in assay [9], -2.8%.
As for `Cc1nc(CN2CCCC(N(C)CCc3cccs3)C2)no1` (stereo unspecified), the Percent Effect is -2.72% in assay [1]; 12.5% in assay [2]; -8.86% in assay [3]; 8.38% in assay [4]; -1.65% in the assay with Trypanosoma cruzi; 2.21% in [5]. The Percent Effect in [6] is 11.4%; in the assay listed under Homo sapiens it was 10.9%; in [7], 7.37%; in [8] it was 2.56%; in assay [9] it was -2.19%.
